Reference: PubChem BioAssay (EPA / NIEHS)
Activity calls are given as the source filed them. How the source made its calls: active means hit-call score of the fitted dose curve at least 0.9, where 1 is the maximum; inactive means score below 0.9.

Columns and labels:
[1] = APR_HepG2_P-H2AX_72hr: Apredica 72-hour HepG2 Assay for H2AX Phosphorylation (AID 2282916); conditions: imaging, actives raise or lower the signal;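 further: phospho-histone H2A.x immunostain intensity per cell marking DNA damage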
Method in brief: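 HepG2 human liver cells were exposed for 72 hr to compounds at 0.39–200 uM (10 concentrations, duplicate per plate) in 0.5% v/v DMSO. Fixed, permeabilized cells were immunolabeled for phospho-histone H2A.x with Hoechst 33342 and imaged by HCS fluorescence; bidirectional fit versus DMSO.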

[2] = APR_HepG2_MitoMembPot_72hr: Apredica 72-hour HepG2 Assay for Mitochondrial Membrane Potential (AID 2282917); conditions: imaging, actives raise or lower the signal
Method in brief: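 HepG2 cells dosed 72 hr with compound at 0.39–200 uM in duplicate, 0.5% v/v DMSO final. Mitochondria stained with 250 nM MitoTracker Red CMXRos for 30 min before formaldehyde fixation, imaged by high-content fluorescence; bidirectional fit versus DMSO.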

[3] = APR_HepG2_MitoticArrest_72hr: Apredica 72-hour HepG2 Assay for Mitotic Arrest (AID 2282918); conditions: high-content imaging, actives raise or lower the signal
Method in brief: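 HepG2 cells treated 72 h at 0.39–200 uM, 0.5% DMSO final; formaldehyde-fixed, stained with Hoechst 33342 and phospho-histone H3 antibody, imaged by high-content fluorescence; bidirectional fit versus DMSO.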

[4] = APR_HepG2_MicrotubuleCSK_72hr: Apredica 72-hour HepG2 Assay for Microtubule CSK Stabilty (AID 2282919); conditions: HepG2 microtubule cytoskeleton, high-content imaging, actives raise or lower the signal
Method in brief: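 HepG2 cells were exposed 72 hr to compound at 0.39–200 uM in duplicate (0.5% DMSO final), then fixed and permeabilized. Alpha-tubulin immunofluorescence was imaged by high-content microscopy, with bidirectional fitting against DMSO and taxol as positive control.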

[5] = APR_HepG2_P-H2AX_24hr: Apredica 24-hour HepG2 Assay for H2AX Phosphorylation (AID 2282920); conditions: high-content imaging, actives raise or lower the signal
Method in brief: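 HepG2 cells dosed 24 h at 0.39–200 uM (10 points, duplicate, 0.5% DMSO final). Formaldehyde-fixed and permeabilized, then immunostained for phospho-H2A.x with Hoechst. Fluorescence quantified by high-content imaging, fitted bidirectionally versus DMSO.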

[6] = APR_HepG2_StressKinase_72hr: Apredica 72-hour HepG2 Assay for Stress Kinase (AID 2282921); conditions: HepG2 stress kinase (phospho-c-Jun) imaging, actives raise or lower the signal
Method in brief: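 Cells were exposed for 72 h to ten concentrations (0.39–200 uM, duplicate) at 0.5% v/v DMSO final, then fixed with 3.7% formaldehyde, permeabilized and immunostained for phospho-c-Jun (Cy3 secondary) with Hoechst nuclear counterstain.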

[7] = APR_HepG2_StressKinase_24hr: Apredica 24-hour HepG2 Assay for Stress Kinase (AID 2282922); conditions: HepG2 stress kinase (phospho-c-Jun) imaging, actives raise or lower the signal
Method in brief: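 HepG2 cells exposed 24 h to 0.39–200 uM compound in duplicate (0.5% v/v DMSO final). Cells fixed in 3.7% formaldehyde, permeabilized and immunostained for phospho-c-Jun; read by high-content fluorescence imaging, fitted bidirectionally against DMSO.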

[8] = APR_HepG2_p53Act_72hr: Apredica 72-hour HepG2 Assay for p53 Activation (AID 2282923); conditions: high-content imaging, actives raise or lower the signal;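 further: average cellular p53 protein immunofluorescence intensity in HepG2 cells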
Method in brief: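 Cells were dosed for 72 hr with compounds at 0.39–200 uM in duplicate (final DMSO 0.5% v/v), then fixed in 3.7% formaldehyde, permeabilized with Triton X-100 and immunostained for p53 (Cy5) with Hoechst 33342 nuclear counterstain.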

[9] = APR_HepG2_MitoMass_72hr: Apredica 72-hour HepG2 Assay for Mitochondrial Mass (AID 2282924); conditions: high-content imaging, actives raise or lower the signal;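 further: MitoTracker Red CMXRos stain intensity per cell imaged as mitochondrial mass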
Method in brief: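 HepG2 cells dosed 72 hr at 0.39–200 uM (0.5% DMSO), in duplicate. MitoTracker Red CMXRos 250 nM loaded 30 min before formaldehyde fixation; high-content fluorescence imaging, bidirectional fit versus DMSO.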

[10] = APR_HepG2_NuclearSize_72hr: Apredica 72-hour HepG2 Assay for Nuclear Size (AID 2282925); conditions: high-content imaging, actives raise or lower the signal
Method in brief: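 HepG2 cells dosed 72 h at 0.39–200 uM (10 concentrations, duplicate) in 0.5% v/v DMSO final. Fixed, Hoechst 33342-stained nuclei imaged; nuclear diameter measured by automated image analysis. Bidirectional fit versus DMSO.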

Measured: AC50

C[Si](Cn1cncn1)(c1ccc(F)cc1)c1ccc(F)cc1
inactive: all assays above

COc1cc(OC)nc(Sc2cccc(Cl)c2C(=O)O)n1
inactive: all assays above

COc1ccc(C(=CC(=O)N2CCOCC2)c2ccc(Cl)cc2)cc1OC
inactive: all assays above

CN(C)[C@@H]1C(=O)C(C(N)=O)=C(O)[C@@]2(O)C(=O)C3=C(O)c4c(O)cccc4[C@@](C)(O)[C@H]3[C@H](O)[C@@H]12
not listed: [8]
inactive: all other assays above

CC[C@H](C)[C@H]1O[C@]2(C=C[C@@H]1C)C[C@@H]1C[C@@H](C/C=C(\C)[C@@H](O[C@H]3C[C@H](OC)[C@@H](O[C@H]4C[C@H](OC)[C@@H](NC)[C@H](C)O4)[C@H](C)O3)[C@@H](C)/C=C/C=C3\CO[C@@H]4[C@H](O)C(C)=C[C@@H](C(=O)O1)[C@]34O)O2
active: [2] 0.16 µM
inactive: all other assays above

COP(=O)(OC)SCn1c(=O)oc2cc(Cl)cnc21
active: [1] 53.8 µM | [4] 56.3 µM | [6] 26.3 µM
not listed: [3]
inactive: all other assays above

COc1cccc(C(=O)NN(C(=O)c2cc(C)cc(C)c2)C(C)(C)C)c1C
inactive: all assays above

CSC1=N[C@@](C)(c2ccccc2)C(=O)N1Nc1ccccc1
active: [4] 38.6 µM
inactive: all other assays above

O=[N+]([O-])c1cc(C(F)(F)F)c(Cl)c([N+](=O)[O-])c1Nc1ncc(C(F)(F)F)cc1Cl
active: [1] 1.13 µM | [3] 0.767 µM | [4] 100 µM
not listed: [8]
inactive: all other assays above

CCOP(=S)(OCC)Oc1ccc([N+](=O)[O-])cc1
not listed: [3]
inactive: all other assays above

CSc1nc(NC(C)C)nc(NC(C)C)n1
inactive: all assays above

COP(=O)(OC)OC(Br)C(Cl)(Cl)Br (stereo not drawn)
active: [5] 33.4 µM | [7] 32.5 µM
not listed: [8]
inactive: all other assays above

CCc1cccc(C)c1N(C(=O)CCl)C(C)COC (stereo not drawn)
active: [1] 87.6 µM | [3] 82.6 µM | [4] 62.4 µM
inactive: all other assays above

CCC(CC)Nc1c([N+](=O)[O-])cc(C)c(C)c1[N+](=O)[O-]
active: [4] 108 µM
inactive: all other assays above

CCc1cnc(C2=NC(C)(C(C)C)C(=O)N2)c(C(=O)O)c1 (stereo not drawn)
not listed: [8]
inactive: all other assays above

C[N+]1(C)CCCCC1
inactive: all assays above

CC(=NC#N)N(C)Cc1ccc(Cl)nc1
not listed: [3]
inactive: all other assays above

CCOP(=S)(Oc1cnc(C(C)(C)C)nc1)OC(C)C (stereo not drawn)
active: [4] 66.5 µM
inactive: all other assays above

CCCCN(CC)c1c([N+](=O)[O-])cc(C(F)(F)F)cc1[N+](=O)[O-]
inactive: all assays above

N#CSCSC#N
inactive: all assays above
